# PubChem BioAssay (NCATS)
# A number with no mark means an inactive call. Records with an inconclusive call do not appear. Calls of active or inactive are those of the source. Unless noted, calls come from the whole dose curve; as a rule, active = well fitted curve in either direction with a large enough effect (not every such curve was filed as active); inconclusive = small, poorly fitted or top-dose-only effect, or another doubt; inactive = flat fitted curve, though single readings scatter.
# Columns and labels:
# [1] = AP1 Signaling Pathway (AID 357); conditions: ME-180 AP-1-bla reporter, EGF-induced, beta-lactamase ratio, 5 h; at 17.2 µM (top of the series) unless noted;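 note: ME-180 reporter cells stimulated with EGF at its EC50 level; % is set by controls: 0 for no effect and ±100 for the full control effect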
# Method in brief: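 Read-out was the 460nm/530nm emission ratio (excitation 405nm) after CCF4 loading for 2.5 hours at room temperature. Cells carried an AP-1-driven beta-lactamase reporter, were stimulated with EC50 EGF plus compound for 5 hours, and AC50 values came from titrations.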
# [2] = NFAT Signaling Pathway (AID 444); conditions: Jurkat NFAT-bla M1, carbachol, beta-lactamase ratio, 5 h; at 17.2 µM (top of the series) unless noted;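 note: carbachol stimulus at about its EC50 of 1 µM final; % is set by controls: 0 for no effect and ±100 for the full control effect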
# Method in brief: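 Read-out: CCF4 FRET ratio (460 nm/530 nm) after 1 h RT dye loading, used for %activity and AC50 from titration series. Cells: Jurkat NFAT-β-lactamase/M1 line, treated with compound plus 1 uM carbachol for 5 h, 37 °C.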
# [3] = Stat Signaling Pathway (AID 446); conditions: ME-180 SIE beta-lactamase reporter, IL-6 stimulated, 5 h; at 17.2 µM (top of the series) unless noted;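 note: ME-180 cervical cancer cells given 40 pM IL-6 alongside compound; SIE-controlled beta-lactamase reporter measured as 460/530 nm FRET emission ratio; % is set by controls: 0 for no effect and ±100 for the full control effect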
# Method in brief: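 Reporter line: ME-180 cervical carcinoma, SIE-beta-lactamase. Treatment: compound with 40 pM IL-6, 5 hrs, 37 C, in low-serum OPTI-MEM with 10 mM HEPES pH 7.3. Detection: 460/530 nm fluorescence.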
# [4] = molecular target: Glucocorticoid receptor (Homo sapiens) (UniProt P04150); assay: GR-GFP Redistribution (AID 450;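 active = compounds whose dose series gives a full or clear partial fitted curve of increased nuclear translocation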; note: potency is the fitted concentration of half-maximal effect)
# Chain of Glucocorticoid receptor (Homo sapiens) (P04150 whole entry, looked up, the tested form may be a part): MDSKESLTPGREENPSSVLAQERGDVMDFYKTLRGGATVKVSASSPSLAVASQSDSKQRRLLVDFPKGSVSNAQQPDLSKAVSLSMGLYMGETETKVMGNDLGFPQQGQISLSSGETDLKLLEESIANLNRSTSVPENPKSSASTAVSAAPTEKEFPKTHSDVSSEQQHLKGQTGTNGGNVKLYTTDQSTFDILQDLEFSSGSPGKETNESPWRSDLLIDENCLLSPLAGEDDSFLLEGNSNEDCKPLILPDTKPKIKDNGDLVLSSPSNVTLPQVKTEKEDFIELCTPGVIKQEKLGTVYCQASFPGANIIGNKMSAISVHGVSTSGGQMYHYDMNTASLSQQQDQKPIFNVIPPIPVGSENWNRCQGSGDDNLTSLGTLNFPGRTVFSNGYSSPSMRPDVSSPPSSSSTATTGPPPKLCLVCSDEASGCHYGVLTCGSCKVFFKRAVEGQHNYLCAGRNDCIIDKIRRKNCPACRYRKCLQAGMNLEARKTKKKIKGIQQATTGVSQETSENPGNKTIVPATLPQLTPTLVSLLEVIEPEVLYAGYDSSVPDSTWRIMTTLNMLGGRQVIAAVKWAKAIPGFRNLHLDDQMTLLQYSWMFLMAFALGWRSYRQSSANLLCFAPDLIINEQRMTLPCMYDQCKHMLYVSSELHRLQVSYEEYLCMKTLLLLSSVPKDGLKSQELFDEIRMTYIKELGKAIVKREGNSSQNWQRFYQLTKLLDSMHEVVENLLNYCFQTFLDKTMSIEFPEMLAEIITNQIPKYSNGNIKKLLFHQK
# [5] = molecular target: Glucocorticoid receptor (Homo sapiens) (UniProt P04150); assay: GR-EFC Redistribution (AID 451; calls by dose curve; note: potency is the fitted concentration of half-maximal effect); conditions: CHO-K1 GR-EFC translocation, beta-gal luminescence, 2 h
# Method in brief: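 Translocation of GR-ED fusion to nuclear EA restores b-gal, read by luminescence after 1 h room-temperature detection. Engineered CHO-K1 biosensor cells, 1,000/well, exposed 2 h at 37 C to titrations up to 46 uM final.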
# [6] = molecular target: 3',5'-cyclic-AMP phosphodiesterase 4B (Homo sapiens) (UniProt Q07343); assay: qHTS Assay for Inhibitors of PDE-IV (AID 607; active = well fitted activation curve with a large enough effect in the main read-out, with a control signal flat, not every such curve was filed as active; note: % of control where 0% means no effect)
# Chain of 3',5'-cyclic-AMP phosphodiesterase 4B (Homo sapiens) (Q07343 whole entry, looked up): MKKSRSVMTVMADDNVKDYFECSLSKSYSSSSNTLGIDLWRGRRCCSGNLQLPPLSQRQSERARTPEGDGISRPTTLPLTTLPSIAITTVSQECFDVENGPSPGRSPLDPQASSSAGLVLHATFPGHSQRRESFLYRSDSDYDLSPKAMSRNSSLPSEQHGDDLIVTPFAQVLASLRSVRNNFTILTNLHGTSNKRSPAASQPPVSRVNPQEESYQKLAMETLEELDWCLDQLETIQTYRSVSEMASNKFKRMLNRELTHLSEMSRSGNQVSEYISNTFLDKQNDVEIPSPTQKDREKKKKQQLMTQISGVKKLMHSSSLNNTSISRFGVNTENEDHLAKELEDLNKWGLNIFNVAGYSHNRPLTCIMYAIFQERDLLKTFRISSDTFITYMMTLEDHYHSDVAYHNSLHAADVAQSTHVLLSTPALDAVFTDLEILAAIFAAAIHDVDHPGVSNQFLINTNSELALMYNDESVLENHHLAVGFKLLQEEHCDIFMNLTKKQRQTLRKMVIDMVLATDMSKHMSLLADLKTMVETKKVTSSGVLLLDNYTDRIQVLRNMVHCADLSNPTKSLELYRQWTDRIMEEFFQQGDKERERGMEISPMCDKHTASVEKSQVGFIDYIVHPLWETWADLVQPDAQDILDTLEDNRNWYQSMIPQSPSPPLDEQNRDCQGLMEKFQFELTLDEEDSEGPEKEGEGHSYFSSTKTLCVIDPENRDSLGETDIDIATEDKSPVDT
# Method in brief: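 Cell-based read-out of cAMP via a modified cyclic nucleotide-gated channel and membrane potential dye (535/590 nm) in HEK293 cells expressing PDE4 endogenously. Compounds tested up to 22.9 uM final; 100 uM RO 20-1724 reference.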
# [7] = molecular target: Cytochrome P450 3A4 (Homo sapiens) (UniProt P08684); assay: qHTS Assay for Activators of Cytochrome P450 3A4 (AID 885; active = well fitted curve in the direction sought with a large enough effect; an effect the other way counts as inactive or inconclusive; note: nearly all actives have a fitted effect of over 65% in size)
# Chain of Cytochrome P450 3A4 (Homo sapiens) (P08684 whole entry, looked up): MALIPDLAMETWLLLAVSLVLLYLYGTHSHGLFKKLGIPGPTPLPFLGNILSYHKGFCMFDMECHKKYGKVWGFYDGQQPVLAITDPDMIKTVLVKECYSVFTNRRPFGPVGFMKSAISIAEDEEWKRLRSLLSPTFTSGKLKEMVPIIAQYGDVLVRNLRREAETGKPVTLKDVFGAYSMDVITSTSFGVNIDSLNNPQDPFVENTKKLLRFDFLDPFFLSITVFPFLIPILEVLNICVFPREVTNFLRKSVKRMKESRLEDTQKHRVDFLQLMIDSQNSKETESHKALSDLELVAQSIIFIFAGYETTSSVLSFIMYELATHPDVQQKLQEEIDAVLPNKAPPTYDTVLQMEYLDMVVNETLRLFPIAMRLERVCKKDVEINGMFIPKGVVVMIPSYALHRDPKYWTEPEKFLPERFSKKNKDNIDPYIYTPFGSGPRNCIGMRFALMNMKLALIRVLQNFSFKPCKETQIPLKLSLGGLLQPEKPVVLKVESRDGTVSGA
# Method in brief: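 Signal was normalized against complete inhibition by 57 uM ketoconazole. The reaction used 20nM CYP3A4 with 25uM Luciferin-PPXE, 10-min compound preincubation and a 60-min NADPH-supported step at RT.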
# [8] = molecular target: Cytochrome P450 2D6 (Homo sapiens) (UniProt P10635); assay: qHTS Assay for Inhibitors and Substrates of Cytochrome P450 2D6 (AID 891; active = well fitted curve in the direction sought with a large enough effect; an effect the other way counts as inactive or inconclusive; note: potency is the fitted concentration of half-maximal effect; nearly all actives have a fitted effect of over 60% in size)
# Chain of Cytochrome P450 2D6 (Homo sapiens) (P10635 whole entry, looked up): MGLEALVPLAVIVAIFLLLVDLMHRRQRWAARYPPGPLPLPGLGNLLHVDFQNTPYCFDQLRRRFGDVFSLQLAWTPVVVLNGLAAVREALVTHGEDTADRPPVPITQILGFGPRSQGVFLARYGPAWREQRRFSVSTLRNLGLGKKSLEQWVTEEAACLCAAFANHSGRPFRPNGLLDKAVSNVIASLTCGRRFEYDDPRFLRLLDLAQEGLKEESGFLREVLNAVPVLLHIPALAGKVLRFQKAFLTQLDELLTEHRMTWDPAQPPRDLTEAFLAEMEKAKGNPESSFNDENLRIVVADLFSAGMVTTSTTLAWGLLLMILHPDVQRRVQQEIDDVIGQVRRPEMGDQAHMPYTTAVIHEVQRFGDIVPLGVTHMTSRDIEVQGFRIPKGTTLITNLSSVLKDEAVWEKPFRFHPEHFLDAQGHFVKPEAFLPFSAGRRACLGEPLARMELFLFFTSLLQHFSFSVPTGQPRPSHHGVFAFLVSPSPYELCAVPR
# Method in brief: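 Human CYP2D6 (5 nM) with 30 uM Luciferin-ME EGE (at Km) in 100 mM KPO4, compound preincubated 10 min, then NADPH regeneration system for 60 min at room temperature. Luciferin read by luminescence; normalized to 1.43 uM quinidine.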
# [9] = qHTS Assay for Identification of Small Molecule Antagonists for NFkB Signaling Pathway (AID 895; active = well fitted inhibition curve with a large enough effect in the signal ratio, with a control signal flat, not every such curve was filed as active; the % refers to the signal ratio; note: % is set by controls: 0 for no effect and ±100 for the full control effect)
# Method in brief: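 Beta-lactamase reporter read-out (460 and 530 nm emission ratio, 405 nm excitation, 2 hrs substrate loading RT) after 5 hr stimulation with 10 pM TNF alpha in compound-treated NFkB-bla ME-180 cells in low-serum medium.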
# [10] = qHTS Assay for Identification of Small Molecule Agonists for Thrombopoietin (TPO) Signaling Pathway (AID 917; active = well fitted curve in the direction sought with a large enough effect; an effect the other way counts as inactive or inconclusive; note: % is set by controls: 0 for no effect and ±100 for the full control effect)
# Method in brief: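 Murine Ba/F3 cells stably expressing human TPO receptor and a Glycoprotein IIb promoter–luciferase reporter were IL-3-starved overnight, then treated with compounds plus TPO (26 pM final, its EC50) for 24 hrs at 37 C; luminescence was read.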
# [11] = molecular target: Pyruvate kinase (Leishmania mexicana) (UniProt Q27686); assay: qHTS Validation Assay for Inhibitors of Leishmania Mexicana Pyruvate Kinase (AID 945; active = well fitted curve in the direction sought with a large enough effect; an effect the other way counts as inactive or inconclusive;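 note: 0% = DMSO only neutral control wells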)
# Chain of Pyruvate kinase (Leishmania mexicana) (Q27686 2-499 E452W): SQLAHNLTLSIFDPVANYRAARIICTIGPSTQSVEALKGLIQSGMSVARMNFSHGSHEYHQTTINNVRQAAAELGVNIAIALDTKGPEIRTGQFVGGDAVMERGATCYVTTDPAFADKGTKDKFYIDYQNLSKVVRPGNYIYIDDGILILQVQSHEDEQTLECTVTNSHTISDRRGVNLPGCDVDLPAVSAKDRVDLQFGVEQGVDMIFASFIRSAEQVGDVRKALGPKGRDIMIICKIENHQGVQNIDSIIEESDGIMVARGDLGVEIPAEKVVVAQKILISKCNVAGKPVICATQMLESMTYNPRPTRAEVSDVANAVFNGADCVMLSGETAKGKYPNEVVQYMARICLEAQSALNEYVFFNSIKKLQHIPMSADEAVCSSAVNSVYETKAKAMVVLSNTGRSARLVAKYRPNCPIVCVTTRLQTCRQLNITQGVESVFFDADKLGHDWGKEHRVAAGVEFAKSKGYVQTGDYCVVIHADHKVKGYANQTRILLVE
# Method in brief: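 Read-out: luminescence from PKLight stop/detection reagent, data normalized to DMSO. Reaction: 0.2 nM E451W LmPYK, 0.5 mM PEP, 0.1 mM ADP, pH 7.2, 1 h room temperature.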
# [12] = molecular target: Pyruvate kinase PKM (Homo sapiens) (UniProt P14618); assay: qHTS Assay for Activators of Human Muscle Pyruvate Kinase (AID 954; active = well fitted curve in the direction sought with a large enough effect, not every such curve was filed as active;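 note: 0% = uninhibited enzyme and -100% = no enzyme or full thiadiazolimine inhibition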)
# Chain of Pyruvate kinase PKM (Homo sapiens) (P14618 whole entry, looked up): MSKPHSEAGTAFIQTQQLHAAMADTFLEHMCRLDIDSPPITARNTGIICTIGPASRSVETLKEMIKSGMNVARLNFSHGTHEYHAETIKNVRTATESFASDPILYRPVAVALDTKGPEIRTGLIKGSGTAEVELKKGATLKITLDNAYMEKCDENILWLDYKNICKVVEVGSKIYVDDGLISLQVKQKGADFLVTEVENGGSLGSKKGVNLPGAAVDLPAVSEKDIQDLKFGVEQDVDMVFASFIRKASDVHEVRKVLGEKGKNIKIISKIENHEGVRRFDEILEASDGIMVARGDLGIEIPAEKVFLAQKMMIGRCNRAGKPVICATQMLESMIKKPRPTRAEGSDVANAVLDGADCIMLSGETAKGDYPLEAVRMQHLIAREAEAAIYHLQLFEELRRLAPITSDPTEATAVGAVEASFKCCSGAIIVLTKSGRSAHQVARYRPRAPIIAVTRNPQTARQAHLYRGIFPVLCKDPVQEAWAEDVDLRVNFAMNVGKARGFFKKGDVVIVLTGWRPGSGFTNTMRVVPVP
# Method in brief: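 Human PKM2 activity is measured as ATP generation, detected by luciferase-coupled luminescence. The enzyme (0.1 nM) acts on 0.5 mM PEP and 0.1 mM ADP for 1 h at ambient temperature; data are normalized to uninhibited and full-inhibition wells.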
# [13] = molecular target: Alpha-galactosidase A (Homo sapiens) (UniProt P06280); assay: Counterscreen for Glucocerebrosidase Inhibitors: qHTS Assay for Human alpha-Galactosidase at pH 4.5 (AID 992; active = well fitted curve in the direction sought with a large enough effect; an effect the other way counts as inactive or inconclusive; note: 0% is about no effect)
# Chain of Alpha-galactosidase A (Homo sapiens) (P06280 whole entry, looked up): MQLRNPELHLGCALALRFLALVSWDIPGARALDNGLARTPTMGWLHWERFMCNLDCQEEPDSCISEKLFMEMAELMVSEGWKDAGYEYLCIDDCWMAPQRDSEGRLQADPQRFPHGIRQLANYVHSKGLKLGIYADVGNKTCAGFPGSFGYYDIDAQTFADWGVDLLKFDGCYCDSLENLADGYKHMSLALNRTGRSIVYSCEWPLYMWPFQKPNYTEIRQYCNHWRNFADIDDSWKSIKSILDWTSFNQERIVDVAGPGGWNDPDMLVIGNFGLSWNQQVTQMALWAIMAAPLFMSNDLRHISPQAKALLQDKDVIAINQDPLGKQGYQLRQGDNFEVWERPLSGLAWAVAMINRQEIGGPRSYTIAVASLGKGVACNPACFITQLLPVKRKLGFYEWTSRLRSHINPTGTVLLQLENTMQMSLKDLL
# Method in brief: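 Quantitative HTS: compounds tested from 0.7 nM up to 77 uM against 2 nM enzyme with 80 uM 4-MU alpha-D-galactopyranoside. The 20 min room-temperature reaction is stopped with 1M NaOH/1M glycine, pH 10.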
# [14] = molecular target: alpha-glucosidase (Oryza sativa, rice) (UniProt Q653V4); assay: Counterscreen for Glucocerebrosidase Inhibitors: qHTS Assay for Rice alpha-Glucosidase at pH 5.0 (AID 997; active = well fitted curve in the direction sought with a large enough effect; an effect the other way counts as inactive or inconclusive;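 note: 0% = full activity with enzyme and -100% = basal without enzyme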)
# Method in brief: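 Rice alpha-glucosidase (4 nM final) with 400 uM 4-methylumbelliferyl-alpha-D-glucopyranoside in citrate buffer pH 5.0, 20 min at room temperature, stopped at pH 10; fluorescence 365/440 nm, compounds 0.7 nM–77 uM, AC50 from Hill fits.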
# [15] = qHTS Assay for Identification of Small Molecule Agonists for Hypoxia Response Element Signaling Pathway (AID 914; active = well fitted activation curve with a large enough effect in the signal ratio, with a control signal flat, not every such curve was filed as active; the % refers to the signal ratio; note: potency is the fitted concentration of half-maximal effect; for activation: % of control where 0% means no effect); conditions: ME-180 (cervical carcinoma) HRE-bla reporter, beta-lactamase ratio, CoCl2, 17 h; activation: hits give high values
# Method in brief: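 qHTS titration; ME-180 HRE-bla cells; EC50 CoCl2 co-treatment, 17 h at 37 degrees Celsius; CCF4 dye, ex 405nm, em 460nm and 530nm; %Activity from ratio; AC50.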
smiles,measurement,setting,value
CCCN1C[C@@H](CSC)C[C@H]2c3cccc4[nH]cc(c34)C[C@@H]21,"activity change, negative = inhibition",[1],10.4% [at 38 µM]
same,"activity change, negative = inhibition",[2],-24.1% [at 38 µM]
same,"activity, negative = inhibition",[3],-10.6% [at 38 µM]
same,Potency,[4],> 46 µM
same,Potency,[5],> 46 µM
same,Potency,[6],inactive
same,Potency,[7],inactive
same,Potency,[8],0.1 µM (active)
same,Potency,[9],inactive
same,Potency,[10],inactive
same,Potency,[11],inactive
same,outcome,[12],inactive
same,outcome,[13],inactive
same,outcome,[14],inactive
CCOc1ccc(CSC(CC(=O)O)C(=O)O)cc1 (centres undefined),"activity change, negative = inhibition",[1],-0.441%
same,"activity change, negative = inhibition",[2],-5.85%
same,"activity, negative = inhibition",[3],11.1%
same,Potency,[4],> 20.6 µM
same,activation,[15],14.8%
CCCCOc1ccc(CSC(CC(=O)O)C(=O)O)cc1 (centres undefined),"activity change, negative = inhibition",[1],11.3%
same,"activity change, negative = inhibition",[2],11.2%
same,"activity, negative = inhibition",[3],1.48%
same,Potency,[4],> 20.6 µM
same,activation,[15],26.9%
CCCCOC(=O)Nc1ccc(S(=O)(=O)Nc2nc(C)cc(C)n2)cc1,"activity change, negative = inhibition",[1],-5.25%
same,"activity change, negative = inhibition",[2],-8.58%
same,"activity, negative = inhibition",[3],-5.4%
same,Potency,[4],> 20.6 µM
same,activation,[15],-6.31%
CCCCOc1nc2ccccc2nc1C(C#N)C(=O)NC1CCCCC1 (centres undefined),"activity change, negative = inhibition",[1],8.43%
same,"activity change, negative = inhibition",[2],-13.6%
same,"activity, negative = inhibition",[3],25.7%
same,Potency,[4],> 20.6 µM
same,Potency,[15],12.6 µM (active)
CCOc1ccc(NC(=O)CSC2=C(C#N)C(c3ccc4c(c3)OCO4)CC(=O)N2)cc1 (centres undefined),"activity change, negative = inhibition",[1],-17.2%
same,"activity change, negative = inhibition",[2],-5.95%
same,"activity, negative = inhibition",[3],-3.62%
same,Potency,[4],> 20.6 µM
same,activation,[15],-0.0576%
CC(C)COc1ccc(C(=O)NC(CC(C)C)C(=O)O)cc1 (centres undefined),"activity change, negative = inhibition",[1],-2.73%
same,"activity change, negative = inhibition",[2],-7.69%
same,"activity, negative = inhibition",[3],3.82%
same,Potency,[4],> 20.6 µM
same,activation,[15],11.5%
O=C(C1CCCCC1)N1CCCn2c1nc1ccccc12,"activity change, negative = inhibition",[1],8.92%
same,"activity change, negative = inhibition",[2],-19.9%
same,"activity, negative = inhibition",[3],4.38%
same,Potency,[4],> 20.6 µM
same,activation,[15],6.44%
O=C(CNC1C(=O)Nc2ccccc21)Sc1ccccc1 (centres undefined),"activity change, negative = inhibition",[1],-0.11%
same,"activity change, negative = inhibition",[2],-10.4%
same,"activity, negative = inhibition",[3],9.1%
same,Potency,[4],> 20.6 µM
same,activation,[15],4%
Cc1cccc(OCC(=O)NCC(=O)n2nc(C)cc2C)c1,"activity change, negative = inhibition",[1],2.67%
same,"activity change, negative = inhibition",[2],12.1%
same,"activity, negative = inhibition",[3],4.06%
same,Potency,[4],> 20.6 µM
same,activation,[15],14.3%
